# Screening results as filed in PubChem BioAssay.
# A selection: hits, their analogues and other compounds. The true share with any hit is near 3.6%.
# TROY signal inh: blocks TROY-dependent signaling in reporter cells; inhibition, % at 10 µM; Q293 LMP1-TROYcd NF-kB luciferase reporter, 4 h; AID 1347056; 360,000 tested, 0.98% active;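 active = compounds whose plate-normalised and pattern-corrected inhibition of the luciferase reporter signal at the single screening dose is 50% or more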
# TWEAK-Fn14 inh: blocks TWEAK-Fn14 interaction in a reporter cell assay | TWEAK-stimulated Fn14 reporter cells, luciferase luminescence, 8 h | AID 1159606 | 360,000 tested, 2% active | inhibition, % at 10 µM; in the data active = inhibition above about 50%
# HSF1 inh: HSF1 inhibition; NIH3T3-HGL HSE-luciferase, MG132-induced, luminescence 8 h; hits give low values; activity change, negative = inhibition, % at 7.5 µM (by protocol); 300,000 tested, 0.77% active;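 active = more than half of replicate wells show activity change below -50%, luminescence cut by over half; inconclusive = some wells, but at most half, below -50%; inactive = no replicate well below -50%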;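 note: luciferase reports HSF-1 transcriptional activity via heat shock element; 0% = median of DMSO wells and -100% = zero luminescence signal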
# HSF-1 act: increases HSF-1 driven luciferase reporter signal; NIH3T3-HGL HSF-1 luciferase reporter, MG132, 8 h; 100% = twice DMSO control signal; activation, % at 9 µM; 300,000 tested, 1.7% active; AID 504408;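 active = mean replicate activation of at least 50% with a set share of replicates each reaching 50%; inconclusive = only one of those two conditions met; inactive = mean below 50% and too few replicates reaching it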;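 note: 0% = median of the neutral control wells and 100% = twice that signal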
# EBV LMP1 NFkB: Epstein-Barr LMP1 NF-kappaB reporter inhibition. LMP1-induced NF-kappaB luciferase reporter cells, luminescence. inhibition, % at 12.5 µM. 350,000 tested, 0.69% active. AID 504558; in the data active = inhibition above about 41%; inconclusive = no clear call, values can overlap the other calls;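 note: 0% = neutral control wells and 100% = reference inhibitor control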
# LGR2 inh: inhibitors of bursicon-induced Drosophila LGR2 receptor cAMP signaling | HEK293 LGR2, CRE-luciferase, bursicon-stimulated, 4 h | inhibition, % at 9.99 µM | 380,000 tested, 0.35% active | AID 720647;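 active = drop in luminescence signal, shown as inhibition above about 50% in the replicate tests, limit read from the data, passing the limit was not always enough; inconclusive = probably only some replicates passing the limit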;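 note: agonist challenge used bursicon conditioned medium at about half maximal strength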
# Starred values were filed as active, the others as inactive; ? = inconclusive; · = no result given.
SMILES,TROY signal inh,TWEAK-Fn14 inh,HSF1 inh,HSF-1 act,EBV LMP1 NFkB,LGR2 inh
COCCN(CC(=O)NC1CCCCC1)C(=O)/C=C/C(=O)c1ccc(OC)cc1O,58.4*,74.1*,-83.5*,-85.3,17.3,?
O=c1c2c3c(sc2nc(NCCO)n1Cc1ccco1)CCCCC3,-36.8,15.9,-56.7*,-60.7,-28.2,-50.5
O=C1/C(=C/c2ccncc2)SC(=S)N1Cc1ccccc1,27.0,46.5,-5.3,3.4,42.6*,38.8
N=c1c(C(=O)NC2CCCC2)cc2c(=O)n3ccccc3nc2n1Cc1ccccc1,-29.7,-21.1,-91.2*,-93.2,2.6,3.0
O=C(c1ccccc1F)N1CC2(C1)[C@H](c1ccccc1)[C@H](CO)N2CC1CC1,·,·,·,·,·,-10.3
CCS(=O)(=O)Nc1ccc2c(c1)C(=O)N(C)[C@H]1CC[C@H](CC(=O)Nc3ccccc3C)O[C@@H]1CO2,·,·,·,·,·,-5.0
COc1ccc(CNC(=O)CNS(=O)(=O)c2ccc(Cl)cc2)cc1,79.8*,82.0*,-3.9,-14.9,2.1,·
FC(F)(F)c1ccc(Cl)c(Nc2nnc(-c3ccncc3)s2)c1,-3.5,-42.1,·,·,·,-10.8
O=C(C[C@@H]1CC[C@H](NS(=O)(=O)c2ccccc2)[C@H](CO)O1)N1CCN(c2ccccc2)CC1,·,·,·,·,·,10.7
C[C@@H]1CN([C@@H](C)CO)C(=O)c2cc(NC(=O)c3ccccc3)ccc2O[C@@H](C)CCCCO[C@@H]1CN(C)C(=O)Cc1ccccc1,·,·,·,·,·,8.6
COc1cc(N=Nc2ccc(Br)cc2)cc(C=O)c1O,46.8,86.7*,·,·,7.7,-1.4
O=C1/C(=C/c2cccc(O)c2)SC(=S)N1CC1CCCO1 (stereo unspecified),-33.8,-1.9,0.6,-9.7,2.2,-22.5
Cn1c(NCc2ccc(Cl)cc2)nc2ccccc21,-13.8,-15.7,36.5,54.2*,-22.2,-49.8
Cc1nn2c(N)c(C#N)cnc2c1-c1ccc(Cl)cc1,7.7,-3.0,-4.6,-0.5,6.2,·
C/C=C1\COC(C(=O)NCc2ccccc2)(C(F)(F)F)C=C1C=C1CCCCC1 (stereo unspecified),0.7,4.1,53.0,71.0*,-6.4,-4.4
CC(=O)c1ccc(N2CCN(C(=O)c3ccc4c(=O)[nH]c5c(C(=O)NC6CCCC6)sc(=S)n5c4c3)CC2)cc1,·,·,·,·,·,9.5
COc1ccc2c3c([nH]c2c1)[C@H](CO)N(C(=O)c1ccccn1)CC31CN(C(=O)C2CC2)C1,·,·,·,·,·,1.0
O=C(Nc1ccccc1SC(=O)c1ccccc1)c1ccccc1,-24.4,-18.4,·,·,-34.2,-91.1
CO[C@H]1CN(C)C(=O)c2ccc(NS(=O)(=O)CC(F)(F)F)cc2OC[C@H](C)N(CC2CCCCC2)C[C@H]1C,·,·,·,·,·,3.2
CC(C)OC(=O)c1c(NC(=O)Cn2cnc([N+](=O)[O-])n2)sc2c1CCCC2,-1.4,5.1,12.3,58.3*,-1.2,·
CO[C@H]1CN(C)C(=O)c2cc(NC(=O)Nc3cccc(F)c3)ccc2OC[C@@H](C)NC[C@H]1C,·,·,·,·,·,-1.5
Cc1nc2ccccc2cc1OCc1ccc(Cl)cc1,-12.2,16.7,37.0,59.1*,-13.2,·
COc1ccc(CN(C)C(=O)c2cccc(NC(=O)CC3SC(N4CCCCC4)=NC3=O)c2)c(OC)c1 (stereo unspecified),48.9,73.6*,·,·,?,27.7
CCN(C(=O)CSc1nc2cc(C(=O)OC)ccc2c(=O)n1Cc1ccco1)c1cccc(C)c1,-3.3,26.0,100.7,143.1*,-7.1,·
C[C@@H]1CN([C@@H](C)CO)C(=O)Cc2cc(NC(=O)NC3CCCCC3)ccc2O[C@@H]1CN(C)S(=O)(=O)c1cccs1,·,·,·,·,·,-10.0
SMILES,TROY signal inh,TWEAK-Fn14 inh,HSF1 inh,HSF-1 act,EBV LMP1 NFkB,LGR2 inh
CCC(Oc1ccccc1)C(=O)Nc1ccc(S(=O)(=O)Nc2ncccn2)cc1 (stereo unspecified),-0.2,-0.5,-2.3,12.0,-8.4,1.5
C[C@@H]1CCCCO[C@H](CN(C)Cc2ccc3c(c2)OCO3)[C@@H](C)CN([C@@H](C)CO)C(=O)c2cc(NS(C)(=O)=O)ccc2O1,·,·,·,·,·,0.8
Cc1cc(NN=Cc2ccccn2)nc2ccccc12,·,·,·,·,·,-9.3
Cc1ccc(N2CC(C(=O)Nc3nnc(SCCN4CCOCC4)s3)CC2=O)cc1 (stereo unspecified),-16.2,7.7,-54.8*,-64.7,-8.7,-9.0
C[C@@H]1CN([C@@H](C)CO)C(=O)c2cc(NS(=O)(=O)c3ccc(F)cc3)ccc2O[C@H]1CN(C)C(=O)Nc1ccc(C(F)(F)F)cc1,·,·,·,·,·,-9.4
COc1ccc(C(=O)/C=C/C(=O)N(CC(=O)NC2CCCCC2)Cc2cccs2)c(O)c1,42.2,82.1*,·,·,58.7*,·
CN(C)c1ccc(C=C2SC(=S)NC2=O)cc1,-30.8,-24.5,·,·,-10.9,-62.4
CCc1cc(C(=O)N2CCN(c3ncc(C(F)(F)F)cc3Cl)CC2)sc1C,35.3,55.6*,-3.2,-12.1,-2.5,11.6
